From PubChem BioAssay
NOMO-1 viab: STK33 inhibitor candidate reducing NOMO-1 cell viability; inhibition, % (test concentration not listed); AID 2330; NOMO-1 AML viability, CellTiter-Glo luminescence, 72 h; 37,000 tested, 7.5% active; in the data active = inhibition above about 80%
PD-1 reverse act: reversal of PD-1 mediated T-cell inhibition; activation, % (no concentration beside the values); primary human CD4 T cells, PD-L1 beads, CellTiter-Glo 96 h; 29,000 tested, under 10 active; AID 2316; call rule not given here
STK33 inh: blocks human STK33 kinase activity; ADP-Glo luminescence, MBP substrate; inhibition, % at 12.5 µM; 27,000 tested, 0.44% active; AID 2322; in the data active = inhibition above about 20%
Target sequence (Q9BYT3 whole entry, looked up): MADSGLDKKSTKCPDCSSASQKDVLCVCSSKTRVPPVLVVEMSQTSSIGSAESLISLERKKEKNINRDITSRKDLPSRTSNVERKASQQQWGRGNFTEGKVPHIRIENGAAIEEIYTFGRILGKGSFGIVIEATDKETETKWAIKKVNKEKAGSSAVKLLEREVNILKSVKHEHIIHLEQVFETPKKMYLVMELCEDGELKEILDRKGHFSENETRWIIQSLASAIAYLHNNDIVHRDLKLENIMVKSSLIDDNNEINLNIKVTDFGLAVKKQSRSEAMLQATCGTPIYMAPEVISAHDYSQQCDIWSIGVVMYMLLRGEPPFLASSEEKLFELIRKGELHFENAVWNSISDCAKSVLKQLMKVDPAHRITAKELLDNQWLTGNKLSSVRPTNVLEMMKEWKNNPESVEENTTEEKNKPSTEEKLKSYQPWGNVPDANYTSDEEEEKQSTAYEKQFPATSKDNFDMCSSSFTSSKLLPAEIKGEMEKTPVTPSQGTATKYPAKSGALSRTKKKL
Large screens that a line does not name were inactive. The full list was thinned out, with hits kept by preference.

O=C1C(=O)N(CCCn2ccnc2)C(c2ccc(Cl)cc2)C1C(=O)c1cccs1 (stereo not given)	none
C[C@H]1CN([C@@H](C)CO)C(=O)c2cc(NS(=O)(=O)c3ccc(F)cc3)ccc2O[C@@H]1CN(C)Cc1ccc2c(c1)OCO2	none
C=CC(C)(O)CC/C=C(\C)C(=O)OC1C2OC2(C)C2C(OC3OC(COC4OC(CO)C(O)C(O)C4O)C(O)C(O)C3O)OC=CC12O (stereo not given)	none (no result: NOMO-1 viab, PD-1 reverse act)
COC(=O)c1ccccc1NC(=O)CN1CCN(C)CC1	none
C[C@H]1CN([C@@H](C)CO)C(=O)c2cccc(NC(=O)Nc3ccc(C(F)(F)F)cc3)c2O[C@H]1CN(C)Cc1ccncc1	none (no result: PD-1 reverse act, STK33 inh)
COc1cc([C@@H]2C3C=C([C@H]4Oc5cc(O)cc(O)c5C(=O)[C@@H]4O)[C@H]4[C@@H]2COC4(O)C3=O)ccc1O	none
Cc1cc(OCC(=O)Nc2ccc(O)c(-c3nc4ccccc4o3)c2)ccc1Cl	NOMO-1 viab 107
C[C@@H]1CN([C@H](C)CO)C(=O)Cc2cc(NC(=O)Nc3ccc(C(F)(F)F)cc3)ccc2O[C@@H]1CN(C)C	none
C[C@H](CO)N1C[C@H](C)[C@H](CN(C)Cc2ccc3c(c2)OCO3)Oc2ccc(NC(=O)Cc3ccccc3)cc2C1=O	NOMO-1 viab 108.7 (no result: STK33 inh)
Cc1c(S(=O)(=O)c2ccc(Cl)cc2)csc1C(=O)N(c1ccccc1)S(C)=O (stereo not given)	none (no result: STK33 inh)
C[C@@H]1CN([C@@H](C)CO)C(=O)Cc2cc(NC(=O)c3ccncc3)ccc2O[C@@H]1CN(C)Cc1ccccc1	none
COc1cc(CO)cc(Cl)c1OCc1cccc(C(=O)O)c1	none
Cc1ccc(S(=O)(=O)Nc2ccc3c(c2)C(=O)N([C@@H](C)CO)C[C@H](C)[C@@H](CN(C)Cc2ccc(Cl)c(Cl)c2)O3)cc1	NOMO-1 viab 106.4 (no result: STK33 inh)
C[C@H]1CN([C@@H](C)CO)C(=O)Cc2cc(NC(=O)Nc3ccc(C(F)(F)F)cc3)ccc2O[C@H]1CN(C)C(=O)Nc1ccc2c(c1)OCO2	none
C[C@H](CO)N1C[C@H](C)[C@@H](CN(C)Cc2ccc(C(=O)O)cc2)Oc2ccc(NC(=O)Nc3ccc(C(F)(F)F)cc3)cc2C1=O	none (no result: STK33 inh)
CS(=O)(=O)N(CC(=O)Nc1ccccc1C(F)(F)F)c1ccc(Cl)c(C(F)(F)F)c1	none
COc1cc(OC)c2c(=O)c(O)c(-c3ccc(OC)c(OC)c3)oc2c1	NOMO-1 viab 102.1 (no result: PD-1 reverse act)
COc1ccc(NC(=O)Nc2ccc3c(c2)CC(=O)N([C@@H](C)CO)C[C@H](C)[C@H](CN(C)S(=O)(=O)c2ccc(F)cc2)O3)cc1	NOMO-1 viab 110 (no result: PD-1 reverse act)
Cc1cc(I)ccc1NC(=O)CN(c1ccc(F)c(Cl)c1)S(C)(=O)=O	none
Cn1c(NCCCN)nc2c1c(=O)n(Cc1ccccc1Cl)c(=O)n2C	none (no result: NOMO-1 viab, PD-1 reverse act)
CCn1c(SCC(=O)Nc2cccc(SC)c2)nnc1-c1ccc(Cl)cc1	none
C[C@H]1CN([C@@H](C)CO)C(=O)c2cc(NS(=O)(=O)c3ccc(F)cc3)ccc2O[C@H]1CN(C)Cc1ccc2c(c1)OCO2	NOMO-1 viab 93.4
Cc1cccc(NC(=O)/C=C/c2ccccc2)c1	none (no result: STK33 inh)
C[C@H]1CN([C@@H](C)CO)C(=O)Cc2cc(NS(=O)(=O)c3ccc(Cl)cc3)ccc2O[C@H]1CN(C)Cc1ccccc1	NOMO-1 viab 100.7 (no result: STK33 inh)
C[C@@H]1CN([C@@H](C)CO)C(=O)c2cccc(NC(=O)CCCCCC(=O)Nc3ccccc3N)c2O[C@@H]1CN(C)Cc1ccc(C(F)(F)F)cc1	NOMO-1 viab 118.8 (no result: STK33 inh)
Cc1cc(O)c2c(c1)C(=O)c1cccc(O)c1C2=O	none (no result: PD-1 reverse act)
C[C@H](CO)N1C[C@H](C)[C@H](CN(C)C(=O)Nc2ccccc2)Oc2ccc(NC(=O)Nc3ccc(C(F)(F)F)cc3)cc2C1=O	NOMO-1 viab 103 (no result: STK33 inh)
Cc1cc(C(F)(F)F)nn1CCCNC(=O)c1cccs1	none
O=C(CCN1C(=O)C2C3C=CC(C4CC34)C2C1=O)Oc1cccc2cccnc12 (stereo not given)	NOMO-1 viab 121.2
CO[C@@]12[C@@H]3NC3CN1C1=C(C(=O)C(N)=C(C)C1=O)[C@@H]2COC(N)=O (stereo not given in full)	NOMO-1 viab 106 (no result: PD-1 reverse act)
COc1ccc(CCNC(=O)C2OCCc3ccccc32)cc1OC (stereo not given)	none
Cc1ccccc1C1CC(=O)c2c(ccc3ccccc23)N1 (stereo not given)	NOMO-1 viab 139.7 (no result: STK33 inh)
O=C(CSc1ncnc2sc(-c3ccccc3)cc12)NC1CCCCC1	NOMO-1 viab 104
C[C@H](CO)N1C[C@H](C)[C@H](CN(C)Cc2ccc(C(F)(F)F)cc2)Oc2ccc(NC(=O)Nc3ccc(C(F)(F)F)cc3)cc2C1=O	none
